# Screen size: about 310,000 compounds; about 14,000 (4.5%) showed an effect of 50% or more. The effect is printed as a negative number. The entries come from a sample that favours strong results as a whole.
# Molecular target: human ether-à-go-go-related gene (hERG) potassium channel (human, UniProt Q12809)
# Assay: primary screen, population patch clamp on CHO cells stably expressing hERG; higher = less effect of the substance
# 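Further: peak tail current of the secondary pulse compared with the same well before compound.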
# Chain of human ether-à-go-go-related gene (hERG) potassium channel (Q12809 whole entry, looked up): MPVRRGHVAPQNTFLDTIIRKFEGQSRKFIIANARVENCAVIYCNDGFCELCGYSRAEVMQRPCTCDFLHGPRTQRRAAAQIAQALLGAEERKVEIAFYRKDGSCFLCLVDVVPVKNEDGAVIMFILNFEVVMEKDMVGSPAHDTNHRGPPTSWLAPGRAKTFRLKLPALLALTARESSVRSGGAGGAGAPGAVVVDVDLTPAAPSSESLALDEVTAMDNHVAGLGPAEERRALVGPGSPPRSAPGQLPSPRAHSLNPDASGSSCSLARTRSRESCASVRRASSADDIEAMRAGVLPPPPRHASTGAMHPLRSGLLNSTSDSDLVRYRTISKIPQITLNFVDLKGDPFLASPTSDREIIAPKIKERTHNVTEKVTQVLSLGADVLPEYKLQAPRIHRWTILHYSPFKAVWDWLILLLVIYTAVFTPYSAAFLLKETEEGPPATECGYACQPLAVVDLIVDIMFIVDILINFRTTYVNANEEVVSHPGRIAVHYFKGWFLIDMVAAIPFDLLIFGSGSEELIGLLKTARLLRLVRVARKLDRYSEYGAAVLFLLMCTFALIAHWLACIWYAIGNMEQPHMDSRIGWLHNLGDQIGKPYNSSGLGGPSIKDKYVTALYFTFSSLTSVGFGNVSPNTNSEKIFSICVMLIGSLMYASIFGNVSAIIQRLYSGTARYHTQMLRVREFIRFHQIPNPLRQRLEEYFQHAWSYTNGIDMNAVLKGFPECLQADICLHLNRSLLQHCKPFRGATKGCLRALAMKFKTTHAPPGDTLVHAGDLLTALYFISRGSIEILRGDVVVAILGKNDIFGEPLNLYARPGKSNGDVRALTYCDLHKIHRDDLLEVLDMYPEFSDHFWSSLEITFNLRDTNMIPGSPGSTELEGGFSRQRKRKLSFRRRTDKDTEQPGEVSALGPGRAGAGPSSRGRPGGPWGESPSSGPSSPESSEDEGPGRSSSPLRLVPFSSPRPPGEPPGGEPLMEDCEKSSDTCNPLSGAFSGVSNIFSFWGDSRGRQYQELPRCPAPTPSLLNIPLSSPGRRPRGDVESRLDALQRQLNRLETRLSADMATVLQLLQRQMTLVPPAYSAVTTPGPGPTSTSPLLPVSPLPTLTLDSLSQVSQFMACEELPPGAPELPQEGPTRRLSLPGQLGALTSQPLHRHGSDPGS
row,Compound,"hERG current change (%, negative = inhibition) at 10uM [%]"
1,CC(=O)c1ccc(OCC(=O)N2CCCC(N3CCN(c4ccccc4C)CC3)C2)cc1 (stereo not shown),-75.2
2,COc1ccc(OC)c(S(=O)(=O)N2CCN(Cc3ccccc3)CC2)c1,2.05
3,Cc1oc(-c2cccc(F)c2)nc1CN1CCCCC1CCc1ccccn1 (stereo not shown),-91.5
4,Cn1cnc2c1c(=O)n(CC(O)CO)c(=O)n2C (stereo not shown),23
5,O=C(c1cc(O)c(O)c([N+](=O)[O-])c1)c1ccccc1F,2.56
6,CCc1ccc(NC(=O)CSc2nnc(C3CC3)n2CC2CCCO2)cc1 (stereo not shown),-22.4
7,COc1ccc(-c2nn(-c3ccccc3)cc2C(=O)NC(=S)N2CCOCC2)cc1OC,30.1
8,Cn1c(C(=O)O)ccc1S(=O)(=O)N(Cc1ccccc1)Cc1ccccc1,16.5
9,COc1ccccc1-c1coc2cc(O)cc(O)c2c1=O,9.89
10,O=C(NCC1CCCN(C2Cc3ccccc3C2)C1)c1cccs1 (stereo not shown),-40.7
11,COc1cc(NC(=O)c2cccc3c2C(=O)N(Cc2cccnc2)C3)cc(OC)c1OC,-79.2
12,O=C(NNc1ncnc2c1cnn2-c1ccc(F)cc1)c1cccs1,6.55
13,CCOC(=O)c1cnc2c(cnn2C)c1NCCC(O)C(F)(F)F (stereo not shown),0.469
14,COC(=O)c1ccccc1NC(=O)CSc1nnc(-c2cccnc2)o1,-6.93
15,Cc1sc2ncn(CC(=O)N3CCN(c4ccccn4)CC3)c(=O)c2c1S(=O)(=O)N1CCCCC1,-36.7
16,CCC[C@@H]1CCCO[C@@](C(=O)NCc2ccccn2)(C(F)(F)F)C1,-1.97
17,Cc1ccc(NC(=O)/C(=C/c2ccc([N+](=O)[O-])cc2)NC(=O)c2ccccc2)cc1,-12
18,CC[C@H](C)[C@@H](NC(=O)O[C@@H]1C(=O)c2cc(OC)ccc2O[C@H]1c1ccc(OC)c(Br)c1)C(=O)OC,-1.62
19,O=C(C1CC1)N1CCc2cc(Br)cc(S(=O)(=O)NCc3ccc4c(c3)OCO4)c21,-64.8
20,CCCCCn1c(NC(=O)c2ccco2)c(C(=O)OCC)c2nc3ccccc3nc21,-80.4
21,COc1ccc(C(CCNCc2ccccc2F)c2ccc(F)cc2)cc1 (stereo not shown),-75.5
22,CC(=O)Nc1cccc(C(=O)NC(C)c2ccc(-n3ccnc3)cc2)c1 (stereo not shown),-0.474
23,Cc1cc(O)c(-c2ccno2)cc1Cl,13

row,Compound,"hERG current change (%, negative = inhibition) at 10uM [%]"
1,O=C1c2ccccc2C(=O)N1CCCCN(C(=O)c1ccc([N+](=O)[O-])cc1)c1ccc(Cl)cc1,-3.93
2,Cc1cnc(NC(=O)CSc2nc3ccccc3c(=O)[nH]2)s1,-7.72
3,O=C(CN1CCN(S(=O)(=O)c2ccc(Br)cc2)CC1)N/N=C/c1ccc(Br)s1,-17.6
4,O=C(NCCCN1CCOCC1)C1CC(=O)N(c2ccccc2)C1 (stereo not shown),12.1
5,CCCOc1ccc(S(=O)(=O)N2CCOCC2)cc1[N+](=O)[O-],-57.8
6,Cc1ccc(S(=O)(=O)N2CCN(CC(=O)N3CCOCC3)CC2)cc1,16.8
7,Cc1cc2nc(-c3ccc(=O)[nH]c3)n(Cc3ccccc3)c2cc1C,-35.2
8,CC(=O)c1ccc(OC(=O)C2CSC3(C)CCC(=O)N23)cc1 (stereo not shown),12.4
9,Cc1ccc(S(=O)(=O)N(C)C)cc1NC(=O)COC(=O)Cc1cccs1,-74.5
10,Cc1ccc(OCC(=O)NNC(=O)c2ccc(-n3cncn3)c([N+](=O)[O-])c2)cc1,-2.51
11,COc1cccc(NC(=S)N(C)C2CCN(C)CC2)c1,11
12,CCc1ccc2nc(N(CCN(C)C)C(=O)c3ccc4ccccc4c3)sc2c1.Cl,0.369
13,O=C1C2ON(c3ccccc3)C(c3cccnc3)C2C(=O)N1c1ccccc1 (stereo not shown),18.1
14,COc1ccc(C(=O)/C=C/Nc2cc(C)on2)c(OC)c1,-6.33
15,CCN(CC(=O)Nc1ccc2c(c1)OCCO2)C(=O)/C=C/c1cccc(Br)c1,-28.7
16,CCN(CC)CCn1c2c(c(SCC(=O)Nc3cc(C)cc(C)c3)nc1=O)CCC2,-62.1
17,O=C(/C=C/c1ccc(Cl)cc1)NC1CCS(=O)(=O)C1 (stereo not shown),-58.7
18,Cl.O=C1CC2(CCCC2)CC(=O)N1CCCCN1CCN(c2ncccn2)CC1,-35.9
19,CCc1ccc(C(=O)C(C)OC(=O)C2COc3ccccc3O2)cc1 (stereo not shown),-18.9
20,Nc1nc2ccc(NC(=O)c3ccco3)cc2s1,11.7
21,CCOC(=O)/C(=C/c1c(C)n(C)c2ccc([N+](=O)[O-])cc12)C(C)=O,-19.6
22,O=C(CF)NC(Nc1cccc2cccnc12)C(Cl)(Cl)Cl (stereo not shown),-5.95
23,CCN(CC)CCCNC(=O)CC1Oc2ccc(C)cc2NC1=O (stereo not shown),0.515

row,Compound,"hERG current change (%, negative = inhibition) at 10uM [%]"
1,C=CCNc1oc(Cc2cccc3ccccc23)nc1C#N,-14.7
2,Cc1ccc(S(=O)CCNC(=O)Cc2ccc(Cl)cc2)cc1 (stereo not shown),-8.83
3,C=CCOC(=O)C1=C[C@H](c2cn(C(C)=O)c3ccccc23)C[C@H](OCc2ccc(CO)cc2)O1,-9.82
4,CCc1ccc(NC(=O)CCNS(=O)(=O)c2cccc3nsnc23)cc1,-14.9
5,CCc1ccc(OCC(=O)O/N=C(\N)c2ccncc2)c(Br)c1,10.2
6,Cc1ccc(C(=O)C2CCN(CC(=O)Nc3ccc4c(c3)OCCO4)CC2)cc1,-2.3
7,COc1ccc2c(c1)CC/C(=C/c1ccco1)C2=O,10.7
8,CCN1CCN(c2ccc(S(=O)(=O)N3CCOCC3)cc2NC(=O)c2ccc(F)cc2Cl)CC1,-35.7
9,O=C(c1ccc(CS(=O)c2ccccc2Cl)o1)N1CCN(c2ccccc2)CC1 (stereo not shown),-38.2
10,Cl.OC(COCC1COc2ccccc2O1)CN1CCCCC1 (stereo not shown),-43.6
11,N#Cc1ccc(Cn2c(-c3ccc(F)cc3)noc2=O)cc1,-17.8
12,Cc1ccc(C)c(NC(=O)CN2C(=O)COc3ccc(S(=O)(=O)N4CCCC4)cc32)c1,-0.517
13,COC(=O)C(C)N(c1ccc(C)cc1)S(=O)(=O)c1c(C)[nH]c(=O)[nH]c1=O (stereo not shown),1.72
14,COCCCNC(=O)CNC(=S)N(Cc1ccccc1F)C1CCCCC1,4.18
15,O=C(NCCc1nc2ccccc2[nH]1)c1cc([N+](=O)[O-])cc([N+](=O)[O-])c1,-8.57
16,O=C(CN1CCN(S(=O)(=O)c2ccccc2[N+](=O)[O-])CC1)NC(=O)NCc1ccco1,-5.96
17,CCOC(=O)COc1cccc2c(=O)n(CC(=O)N3CCN(C(=O)OCC)CC3)ccc12,7.65
18,CCCCN(CC)CCNC(=O)CN1C(=O)COc2ccc(S(=O)(=O)N3CCCC3)cc21,-3.34
19,CO/N=C/c1ccc(N2CCN(C(=O)c3ccc(Cl)cc3Cl)CC2)c([N+](=O)[O-])c1,-53.1
20,CCOc1ccnc(OCC)c1Br,28.3
21,COc1ccc(C(C)NCCC(c2ccc(OC(C)C)cc2)c2ccccc2OC)cc1 (stereo not shown),-64.2
22,CCOc1ccc(CCNC(=O)c2cccnc2N2CCCC2)cc1OCC,13.2
23,NC(=O)c1cc([N+](=O)[O-])ccc1NCc1cnccn1,-12.9

row,Compound,"hERG current change (%, negative = inhibition) at 10uM [%]"
1,Cc1ccc(C(=O)N2CCCN(c3nc4cc5c(cc4cc3C#N)OCO5)CC2)cc1,-0.619
2,Cc1nc2ccc([N+](=O)[O-])cc2c(=O)n1Cc1ccc([N+](=O)[O-])cc1,-76.8
3,COc1ccccc1-c1cc2nc(C)c(CCC(=O)NC(C)CCc3ccco3)c(C)n2n1 (stereo not shown),-62.5
4,CN(C(=S)Nc1ccc(Oc2ccccc2)cc1)c1ccc(O)cc1,-6.93
5,Cc1ccc(C(=O)c2c3ccccc3[n+]([O-])n2CCC(=O)O)cc1,14.4
6,COc1ccc2[nH]c3c(c2c1)CCN1C(=O)N([C@@H](C)C(=O)NCc2ccccc2)C(=O)[C@]31C,2.42
7,O=C(O)CCC(=O)N1CCN(c2ccccn2)CC1,9.16
8,O=C(O)c1cc([N+](=O)[O-])ccc1NCc1ccccn1,12.7
9,COC(=O)CSc1ccsc1C(=O)O,5.72
10,CCc1ccc(N(C(=O)c2csnn2)C(C(=O)NC(C)(C)CC)c2ccccn2)cc1 (stereo not shown),-54.3
11,CC1(C)Cc2c(cnn2-c2ccc(F)cc2)C(NC(=O)C(C)(C)O)C1 (stereo not shown),-0.859
12,O=C1Nc2cc(C(=O)NCCCN3CCCC3)ccc2S/C1=C/c1ccccc1F,-69.5
13,CSc1nc(N2CCOCC2)c2c3c(sc2n1)CCCC3,-2.32
14,Clc1ncc(CN2CCN(Cc3ccccc3)CC2)s1,-4.52
15,Cl.Cn1nnnc1SCCNCc1ccccc1OCc1ccc(Cl)cc1,-53.4
16,Cc1ccc(S(=O)(=O)N(C)C)cc1NC(=O)COC(=O)Cc1ccc(Br)cc1,-56.7
17,CCN(CC)S(=O)(=O)c1cccc(C(=O)Nc2ccc(C#N)cc2)c1,-77.3
18,COc1ccc(-c2ccc(=O)n(CC(=O)Nc3nnc(C(C)C)s3)n2)cc1OC,11.9
19,NC(=O)NCc1cccs1,7.27
20,COc1ccccc1NC(=O)CN1CCC(c2nc3ccccc3[nH]2)CC1,-43.6
21,Cc1cccc(C)c1OP(N)(=O)Oc1c(C)cccc1C,11
22,CCOC(=O)Cc1[nH]nc2c1C(c1cccc(OC)c1OC)C(C#N)=C(N)O2 (stereo not shown),-0.21

# From publication PMC4336329 (PLoS ONE, 2015)
